The source of these data is PubChem BioAssay (NCATS).

Unmarked numbers belong to inactive results. Records with an inconclusive call do not appear. Calls of active or inactive are those of the source. Calls come from the whole dose curve; as a rule, active = well fitted curve in the direction sought with a large enough effect; inconclusive = small, poorly fitted or top-dose-only effect, or another doubt; inactive = no such curve, though single readings can be large; an effect the other way counts as inactive or inconclusive.

Experiment [1] can be described thus: Confirmation and Secondary Assay for Modulators of Hemoglobin Beta Chain Splicing at IVS2 654 locus (AID 910). Note: % of control where 0% means no effect. Put shortly: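 HeLa cells stably carrying EGFP interrupted by mutant beta-globin IVS2-654 intron (CMV-driven) were treated with compound for 2 days at 37C; corrected splicing was scored as total peak GFP intensity per well (488 nm excitation, 500-520 nm emission).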

Experiment [2] in a line: Confirmation and Secondary Assay for Modulators of Hemoglobin Beta Chain Splicing at IVS2 705 locus (AID 930).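 Note: HeLa cells stably expressing the EGFP-705 splicing reporter; GFP fluorescence per well restored by corrected splicing of the IVS2-705 intron in EGFP; % of control where 0% means no effect.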 Put shortly: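 HeLa cells stably carrying EGFP interrupted by mutant beta-globin intron 2 (IVS2-705) treated 2 days at 37C with compound; 500 nM antisense PNA as control. Correct splicing read as total peak GFP intensity per well by laser-scanning cytometry.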
Experiment [3] deals with ATP-dependent 6-phosphofructokinase (Trypanosoma brucei brucei) (UniProt O15648). Kind of experiment: qHTS Assay to Find Inhibitors of T. brucei phosphofructokinase: hit validation (AID 492961).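 Note: luminescence reports ADP formed as PFK phosphorylates fructose-6-phosphate with ATP; % is set by controls: 0 for no effect and ±100 for the full control effect.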 Put shortly: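 Reaction: 0.1 M triethanolamine pH 8.0, 5 mM MgCl2, F6P 0.5 mM, ATP 0.1 mM, PFK 1.25 nM, 45 min RT. Read-out: ADP-Glo luminescence. Analysis: concentration-response fits, classed by r2 and efficacy.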
Chain of ATP-dependent 6-phosphofructokinase (Trypanosoma brucei brucei) (O15648 whole entry, looked up): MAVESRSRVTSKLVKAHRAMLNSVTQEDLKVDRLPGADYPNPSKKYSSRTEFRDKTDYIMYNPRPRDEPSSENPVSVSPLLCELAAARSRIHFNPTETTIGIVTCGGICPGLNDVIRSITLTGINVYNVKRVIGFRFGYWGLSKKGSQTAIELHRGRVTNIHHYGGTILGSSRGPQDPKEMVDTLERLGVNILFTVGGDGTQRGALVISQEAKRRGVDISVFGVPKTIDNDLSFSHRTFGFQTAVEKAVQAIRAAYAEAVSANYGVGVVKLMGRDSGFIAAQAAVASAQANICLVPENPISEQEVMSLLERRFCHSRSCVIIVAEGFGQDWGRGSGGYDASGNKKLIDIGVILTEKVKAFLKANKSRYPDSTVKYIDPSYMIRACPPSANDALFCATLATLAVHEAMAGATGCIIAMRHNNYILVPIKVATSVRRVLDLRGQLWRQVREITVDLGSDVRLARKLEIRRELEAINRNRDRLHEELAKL
For orientation: Quantitative high-throughput screening tests each substance at several concentrations.

In experiment [4] the target is Rap guanine nucleotide exchange factor 3 (Homo sapiens) (UniProt O95398). Kind of experiment: Confirmatory qHTS for agonist of cAMP-regulated guanine nucleotide exchange factor 3 (EPAC1) (AID 1645881).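 Note: EPAC1 catalysed release of BODIPY-GDP from Rap1B seen as fluorescence loss; 100% = effect of cAMP agonist control; nearly all actives have a fitted effect of over 75% in size.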
Chain of Rap guanine nucleotide exchange factor 3 (Homo sapiens) (O95398 whole entry, looked up): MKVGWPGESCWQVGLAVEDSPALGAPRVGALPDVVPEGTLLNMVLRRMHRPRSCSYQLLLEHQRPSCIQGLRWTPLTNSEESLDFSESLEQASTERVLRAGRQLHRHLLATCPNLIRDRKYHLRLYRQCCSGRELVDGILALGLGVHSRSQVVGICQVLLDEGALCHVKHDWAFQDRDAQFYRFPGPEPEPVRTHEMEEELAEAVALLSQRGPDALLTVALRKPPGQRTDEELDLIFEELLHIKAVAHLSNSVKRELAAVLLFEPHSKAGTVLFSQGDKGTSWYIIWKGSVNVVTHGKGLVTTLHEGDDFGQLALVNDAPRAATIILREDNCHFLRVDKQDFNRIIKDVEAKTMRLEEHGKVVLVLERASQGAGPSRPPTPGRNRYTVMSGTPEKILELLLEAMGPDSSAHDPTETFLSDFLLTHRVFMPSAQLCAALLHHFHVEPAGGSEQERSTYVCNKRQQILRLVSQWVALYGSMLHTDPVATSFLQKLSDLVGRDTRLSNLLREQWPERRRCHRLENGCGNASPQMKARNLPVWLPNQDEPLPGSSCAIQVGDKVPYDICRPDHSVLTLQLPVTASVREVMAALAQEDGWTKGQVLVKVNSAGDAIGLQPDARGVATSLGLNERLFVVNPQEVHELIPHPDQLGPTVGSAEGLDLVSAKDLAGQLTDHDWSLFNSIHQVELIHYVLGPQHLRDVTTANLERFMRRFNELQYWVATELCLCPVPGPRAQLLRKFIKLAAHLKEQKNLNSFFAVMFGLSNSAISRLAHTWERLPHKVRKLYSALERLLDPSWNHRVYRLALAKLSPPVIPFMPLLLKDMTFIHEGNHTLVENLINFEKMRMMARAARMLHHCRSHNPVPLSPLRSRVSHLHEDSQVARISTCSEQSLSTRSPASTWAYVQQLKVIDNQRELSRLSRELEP
The target of experiment [5] is Rap guanine nucleotide exchange factor 4 (Homo sapiens) (UniProt Q8WZA2). Kind of experiment: Confirmatory qHTS for agonist of cAMP-regulated guanine nucleotide exchange factor 4 (EPAC2) (AID 1645884).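 Note: nucleotide exchange releases bodipy-GDP from Rap1 and this lowers its fluorescence; % is set by controls: 0 for no effect and ±100 for the full control effect; nearly all actives have a fitted effect of over 65% in size.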
Chain of Rap guanine nucleotide exchange factor 4 (Homo sapiens) (Q8WZA2 whole entry, looked up): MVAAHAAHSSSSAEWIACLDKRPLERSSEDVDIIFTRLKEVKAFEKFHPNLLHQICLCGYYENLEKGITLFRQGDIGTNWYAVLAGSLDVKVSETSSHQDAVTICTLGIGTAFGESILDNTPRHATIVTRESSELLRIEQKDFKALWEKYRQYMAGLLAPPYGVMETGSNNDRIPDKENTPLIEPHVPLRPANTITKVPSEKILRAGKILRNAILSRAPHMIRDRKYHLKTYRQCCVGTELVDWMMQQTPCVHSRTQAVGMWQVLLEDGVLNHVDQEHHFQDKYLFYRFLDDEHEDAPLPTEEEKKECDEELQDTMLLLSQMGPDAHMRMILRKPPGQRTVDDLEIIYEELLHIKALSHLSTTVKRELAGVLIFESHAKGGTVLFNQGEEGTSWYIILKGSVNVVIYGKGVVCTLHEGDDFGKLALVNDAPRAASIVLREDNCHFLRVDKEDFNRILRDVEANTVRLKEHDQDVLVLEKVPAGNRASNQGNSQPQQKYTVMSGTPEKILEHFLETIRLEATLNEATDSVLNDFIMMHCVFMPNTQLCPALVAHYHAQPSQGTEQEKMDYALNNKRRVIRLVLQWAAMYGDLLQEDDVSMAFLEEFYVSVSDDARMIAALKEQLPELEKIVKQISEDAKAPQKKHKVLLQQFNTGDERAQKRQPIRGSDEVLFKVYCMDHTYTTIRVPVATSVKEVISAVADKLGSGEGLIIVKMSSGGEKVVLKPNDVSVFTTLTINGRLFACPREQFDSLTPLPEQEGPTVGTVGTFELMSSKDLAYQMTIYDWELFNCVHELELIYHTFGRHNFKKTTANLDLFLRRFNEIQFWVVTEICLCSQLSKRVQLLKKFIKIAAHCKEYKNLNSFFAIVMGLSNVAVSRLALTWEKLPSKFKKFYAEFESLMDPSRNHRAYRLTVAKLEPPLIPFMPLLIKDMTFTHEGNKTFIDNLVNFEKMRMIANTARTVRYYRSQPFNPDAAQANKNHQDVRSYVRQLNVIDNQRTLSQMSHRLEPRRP
The target is the same in experiment [6]. Kind of experiment: Confirmatory qHTS for antagonist of cAMP-regulated guanine nucleotide exchange factor 4 (EPAC2) (AID 1645885). Note: nearly all actives have a fitted effect of over 25% in size. Note: potency is the fitted concentration of half-maximal effect.
Experiment [7] is described as follows: qHTS profiling for inhibitors of Plasmodium falciparum proliferation (AID 504749).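 Note: 0% = DMSO vehicle and full inhibition = artemisinin control; nearly all actives have a fitted effect of over 60% in size.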 The following applies: P. falciparum in erythrocytes, SYBR Green DNA, 72 h, at 12.8 µM (top of the series). Put shortly:
(§1)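 Quantitative HTS: compounds pinned into medium, infected erythrocytes added (0.3% parasitemia, 2.5% hematocrit), 72 h culture at 37 C under 5% CO2. Saponin/Triton lysis with SYBR Green I, overnight RT, then fluorescence read.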

For experiment [8], the system named is AS120. The description is as above. The following applies: P. falciparum in erythrocytes, SYBR Green DNA, 72 h; series mostly up to 28.7 µM. Put shortly:
as §1

In experiment [9] the test system is ATS189. Described as above. Particulars: P. falciparum in erythrocytes, SYBR Green DNA, 72 h; series mostly up to 28.7 µM. Put shortly:
as §1

The subject of experiment [10] is CP191. The description is as above. The following applies: P. falciparum in erythrocytes, SYBR Green DNA, 72 h; series mostly up to 28.7 µM. The procedure, abridged: as §1
Experiment [11] has as its system CP192. The experiment is described as above. Particulars: P. falciparum in erythrocytes, SYBR Green DNA, 72 h; series mostly up to 28.7 µM. The procedure, abridged:
as §1

In experiment [12] the test system is CP194. The description is as above. Particulars: P. falciparum in erythrocytes, SYBR Green DNA, 72 h; series mostly up to 28.7 µM. Put shortly: as §1
The subject of experiment [13] is CP203. The experiment is described as above. The following applies: P. falciparum in erythrocytes, SYBR Green DNA, 72 h; series mostly up to 28.7 µM. The procedure, abridged:
as §1

The test system of experiment [14] is CP247. The description is as above. Particulars: P. falciparum in erythrocytes, SYBR Green DNA, 72 h; series mostly up to 28.7 µM. The procedure, abridged: as §1
Experiment [15] relates to CP291. The experiment is described as above. Particulars: P. falciparum in erythrocytes, SYBR Green DNA, 72 h; series mostly up to 28.7 µM. Put shortly:
as §1

Experiment [16] relates to DFO2036. The experiment is described as above. Particulars: P. falciparum in erythrocytes, SYBR Green DNA, 72 h; series mostly up to 28.7 µM. The procedure, abridged: as §1
In experiment [17] the test system is PC49. The description is as above. Particulars: P. falciparum in erythrocytes, SYBR Green DNA, 72 h; series mostly up to 28.7 µM. The procedure, abridged:
as §1

Experiment [18] deals with TAB113. Described as above. The following applies: P. falciparum in erythrocytes, SYBR Green DNA, 72 h; series mostly up to 28.7 µM. Put shortly: as §1
Experiment [19] concerns W2. The description is as above. The following applies: P. falciparum in erythrocytes, SYBR Green DNA, 72 h; series mostly up to 28.7 µM. The procedure, abridged: as §1
For experiment [20], the target named is Rap guanine nucleotide exchange factor 3 (Homo sapiens) (UniProt O95398). Kind of experiment: Confirmatory qHTS for antagonist of cAMP-regulated guanine nucleotide exchange factor 3 (EPAC1) (AID 1645880).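 Note: plate controls were DMSO only for no effect and full effect of the ATA control for full effect; nearly all actives have a fitted effect of over 55% in size.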 The procedure, abridged:
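Released BODIPY-GDP fluoresces less than Rap1-bound BODIPY-GDP; the signal is followed at 480/540 nm at 5-min intervals over 30 min, after 5 min at room temperature. Reactions contain 100 nM EPAC1, 250 nM RAP1B-BODIPY-GDP and 50 uM GDP; results are normalized to ATA and DMSO.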

As to `Oc1ccc(/C=C\c2cc(O)cc(O)c2)cc1`, the molecule was called inactive in experiment [1], in experiment [2], in experiment [3], in experiment [4] and in experiment [5]. The Potency in [6] is 44.1 µM (active). For the same molecule, the activity, negative = inhibition is 3.83% in experiment [7] (parasite line A) and -0.952% in [7] (parasite line B). The Potency result in [8], in experiment [9], in experiment [10], in [11], in [12] and in [13] was “inactive” throughout. Moreover, the Potency entry in experiment [14], in experiment [15], in experiment [16], in [17], in experiment [18] and in [19] was “inactive” each time.

Consider `O=C(c1cccc(F)c1)N1CCC2(CCN(Cc3cc(C(F)(F)F)cc(C(F)(F)F)c3)CC2)CC1`, for which the result in [4] and in experiment [5] was inactive. Further, the Potency in experiment [6] was 39.3 µM (active).

For `COc1ccccc1CNc1nc(-c2c(C)noc2C)nc2ccccc12`, the molecule was classed as inactive in experiment [4] and in [5]. Besides, in experiment [6], the Potency is 39.3 µM (active).

`COc1ccccc1CNc1ccnc(-c2ccc3c(c2)OCO3)n1`: the molecule was classed as inactive in [1], in [2], in experiment [4] and in [5]. The Potency in [6] is 17.5 µM (active).

Regarding `Cc1noc(C)c1C(=O)N1CCC2(CCN(Cc3ccc(C#N)cc3)CC2)CC1`, the Potency entry in [20] and in [6] was “inactive” throughout. The outcome in [4] and in experiment [5] was inactive.

As to `O=C(c1cnccn1)N1CCC[C@@]2(CCN(C(c3ccccc3)c3ccccc3)C2)C1`, the Potency entry in [20] was “inactive”. In addition, the molecule was called inactive in experiment [4] and in [5].
